# Data from PubChem BioAssay AID1159580 (chemical genetic matrix, 2015).
# Values joined by “and” are separate entries in the source; they are usually repeats but may differ in a detail not shown here. Identical values can stand only once. About 2,000 (36%) of roughly 5,500 compounds were called active. Another 18% or so got no clear call; they are omitted. The list shows a part of the results. A number with no mark means an inactive call. Rule as the data show it: active = normalized growth mostly below about 0.91 (no sharp cut-off); inconclusive = no clear call, values can overlap the other calls; inactive = mostly above about 0.92.
# Experiment: chemical genetic growth profiling, strain panel (AID 1159580);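 also: tested at 20 µM; growth read once vehicle control cultures reached saturation at 30 °C; 1 = growth at the plate median or of vehicle wells; lower values mean less growth of the strain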
# Details: S. cerevisiae deletion strains, growth OD
smiles,measurement,setting,value
CN1CCc2cccc3c2C1Cc1ccc(O)c(O)c1-3 (stereo not drawn),normalized growth,"locus YAL013W, strain DEP1, active compounds read low",1.01
same,normalized growth,"locus YAL021C, strain ccr4, active compounds read low",0.83 (active)
same,normalized growth,"locus YAL026C, strain drs2, active compounds read low",0.862 (active)
same,normalized growth,"locus YAL030W, strain snc1, active compounds read low",0.866 (active)
same,normalized growth,"locus YAL040C, strain CLN3, active compounds read low",0.989
same,normalized growth,"locus YBL061C, strain skt5, active compounds read low",0.865 (active)
same,normalized growth,"locus YBR009C, strain hhf1, active compounds read low",0.929
same,normalized growth,"locus YBR021W, strain FUR4, active compounds read low",1.01
same,normalized growth,"locus YBR023C, strain chs3, active compounds read low",0.85 (active)
same,normalized growth,"locus YBR171W, strain sec66, active compounds read low",0.949
same,normalized growth,"locus YBR229C, strain ROT2, active compounds read low",1.01
same,normalized growth,"locus YBR231C, strain swc5, active compounds read low",0.785 (active)
same,normalized growth,"locus YBR279W, strain paf1, active compounds read low",0.924 (active)
same,normalized growth,"locus YCL011C, strain gbp2, active compounds read low",0.883 (active)
same,normalized growth,"locus YCL016C, strain dcc1, active compounds read low",0.925
same,normalized growth,"locus YCL029C, strain bik1, active compounds read low",0.995
same,normalized growth,"locus YCL061C, strain MRC1 (second series), active compounds read low",0.611 (active)
same,normalized growth,"locus YCL069W, strain vba3, active compounds read low",0.978
same,normalized growth,"locus YCR088W, strain abp1, active compounds read low",0.986
same,normalized growth,"locus YDL005C, strain med2, active compounds read low",1.02
same,normalized growth,"locus YDL035C, strain GPR1, active compounds read low",1.04
same,normalized growth,"locus YDL040C, strain nat1, active compounds read low",0.977
same,normalized growth,"locus YDL074C, strain BRE1, active compounds read low",1.01
same,normalized growth,"locus YDL101C, strain DUN1, active compounds read low",1.01
same,normalized growth,"locus YDL134C, strain PPH21, active compounds read low",1.03
same,normalized growth,"locus YDL185W, strain tfp1, active compounds read low",1
same,normalized growth,"locus YDL192W, strain arf1, active compounds read low",0.997
same,normalized growth,"locus YDR001C, strain nth1, active compounds read low",1.01
same,normalized growth,"locus YDR069C, strain doa4, active compounds read low",0.573 (active)
same,normalized growth,"locus YDR101C, strain arx1, active compounds read low",0.973
same,normalized growth,"locus YDR137W, strain rgp1, active compounds read low",0.996
same,normalized growth,"locus YDR159W, strain sac3, active compounds read low",0.987
same,normalized growth,"locus YDR162C, strain NBP2, active compounds read low",1.03
same,normalized growth,"locus YDR195W, strain ref2",1.02
same,normalized growth,"locus YDR297W, strain sur2, active compounds read low",0.88 (active)
same,normalized growth,"locus YDR318W, strain mcm21, active compounds read low",0.992
same,normalized growth,"locus YDR334W, strain swr1, active compounds read low",0.873 (active)
same,normalized growth,"locus YDR335W, strain msn5, active compounds read low",0.923
same,normalized growth,"locus YDR363W, strain ESC2, active compounds read low",0.823 (active)
same,normalized growth,"locus YDR388W, active compounds read low",0.993
same,normalized growth,"locus YDR392W, strain spt3, active compounds read low",0.534 (active)
same,normalized growth,"locus YDR502C, strain sam2, active compounds read low",0.999
same,normalized growth,"locus YEL003W, strain gim4, active compounds read low",0.942
same,normalized growth,"locus YEL037C, strain rad23, active compounds read low",0.962
same,normalized growth,"locus YEL061C, strain CIN8 (second series), active compounds read low",0.971
same,normalized growth,"locus YEL061C, strain CIN8, active compounds read low",1.01
same,normalized growth,"locus YER002W, strain NOP16, active compounds read low",0.982
same,normalized growth,"locus YER015W, strain faa2, active compounds read low",0.784 (active)
same,normalized growth,"locus YER016W, strain bim1, active compounds read low",0.979
same,normalized growth,"locus YER110C, active compounds read low",0.985
same,normalized growth,"locus YER111C, strain swi4, active compounds read low",0.996
same,normalized growth,"locus YER155C, strain BEM2 (second series), active compounds read low",0.861 (active)
same,normalized growth,"locus YER155C, strain BEM2, active compounds read low",1
same,normalized growth,"locus YER167W, strain BCK2, active compounds read low",1.03
same,normalized growth,"locus YFR010W, strain ubp6, active compounds read low",0.882 (active)
same,normalized growth,"locus YGL078C, strain dbp3, active compounds read low",0.983
same,normalized growth,"locus YGL086W, strain mad1, active compounds read low",1
same,normalized growth,"locus YGL167C, strain pmr1, active compounds read low",0.985
same,normalized growth,"locus YGL173C, strain kem1, active compounds read low",0.725 (active)
same,normalized growth,"locus YGL227W, strain vid30, active compounds read low",1.02
same,normalized growth,"locus YGL240W, strain doc1, active compounds read low",0.929
same,normalized growth,"locus YGL248W, strain PDE1, active compounds read low",1.01
same,normalized growth,"locus YGL253W, strain hxk2, active compounds read low",0.969
same,normalized growth,"locus YGR135W, strain pre9, active compounds read low",1
same,normalized growth,"locus YGR229C, strain SMI1, active compounds read low",1.02
same,normalized growth,"locus YGR252W, strain gcn5, active compounds read low",1.01
same,normalized growth,"locus YHR013C, strain ard1, active compounds read low",0.818 (active)
same,normalized growth,"locus YHR027C, strain rpn1, active compounds read low",0.826 (active)
same,normalized growth,"locus YHR030C, strain SLT2, active compounds read low",1.01 and 1.02
same,normalized growth,"locus YHR079C, strain IRE1 (second series), active compounds read low",0.994
same,normalized growth,"locus YHR079C, strain IRE1, active compounds read low",1.05
same,normalized growth,"locus YHR094C, strain hxt1, active compounds read low",0.99
same,normalized growth,"locus YHR129C, strain ARP1, active compounds read low",1.01
same,normalized growth,"locus YHR142W, strain chs7, active compounds read low",0.867 (active)
same,normalized growth,"locus YHR200W, strain rpn10, active compounds read low",0.997
same,normalized growth,"locus YIL066C, strain RNR3, active compounds read low",1.03
same,normalized growth,"locus YIL073C, strain SPO22, active compounds read low",1.03
same,normalized growth,"locus YIL125W, strain kgd1, active compounds read low",0.989
same,normalized growth,"locus YIR030C, strain dcg1, active compounds read low",1
same,normalized growth,"locus YJL092W, strain hpr5, active compounds read low",0.979
same,normalized growth,"locus YJL095W, strain BCK1 (second series), active compounds read low",0.906 (active)
same,normalized growth,"locus YJL095W, strain BCK1, active compounds read low",0.998 and 1.04
same,normalized growth,"locus YJL115W, strain asf1, active compounds read low",0.999
same,normalized growth,"locus YJL129C, strain trk1, active compounds read low",1.07
same,normalized growth,"locus YJL134W, strain LCB3, active compounds read low",1
same,normalized growth,"locus YJL154C, strain vps35, active compounds read low",1.01
same,normalized growth,"locus YJL164C, strain tpk1, active compounds read low",0.874 (active)
same,normalized growth,"locus YJL166W, strain qcr8, active compounds read low",0.742 (active)
same,normalized growth,"locus YJL168C, strain set2, active compounds read low",0.989
same,normalized growth,"locus YJL187C, strain SWE1 (second series), active compounds read low",1.01
same,normalized growth,"locus YJL187C, strain SWE1, active compounds read low",0.887 (active)
same,normalized growth,"locus YJR043C, strain POL32, active compounds read low",1.03
same,normalized growth,"locus YJR066W, strain TOR1, active compounds read low",0.989
